Source: PubChem (National Center for Advancing Translational Sciences (NCATS))
TRHR PAM: allosterically enhances the human TRH receptor; enhancement, % at 2 µM; actives 0.66% (n = 360,000); TRHR cells, fluo-8 calcium fluorescence, EC20 TRH enhancement; in the data active means enhancement above about 30%; further: 0% is about no effect
Target sequence (P34981 whole entry, looked up): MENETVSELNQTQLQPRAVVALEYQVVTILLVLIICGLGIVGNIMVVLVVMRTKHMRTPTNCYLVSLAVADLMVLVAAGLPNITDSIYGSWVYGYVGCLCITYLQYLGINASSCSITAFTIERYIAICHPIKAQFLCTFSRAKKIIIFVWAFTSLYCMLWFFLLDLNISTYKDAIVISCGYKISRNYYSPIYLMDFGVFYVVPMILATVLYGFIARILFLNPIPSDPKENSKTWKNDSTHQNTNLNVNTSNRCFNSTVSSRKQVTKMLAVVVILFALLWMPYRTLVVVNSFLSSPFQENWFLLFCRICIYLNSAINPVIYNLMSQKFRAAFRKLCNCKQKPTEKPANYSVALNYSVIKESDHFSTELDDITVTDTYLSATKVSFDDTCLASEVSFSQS
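TRHR-expressing cells loaded with fluo-8 calcium dye were read kinetically (ex 480/em 530) during compound addition, then stimulated with an EC20 of TRH (10 nM final). Enhancement of the Gq-mediated intracellular calcium response was scored.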
D1 PAM: potentiators of human D1 dopamine receptor; P21728; HEK293 TREx D1 cells, calcium flux, dopamine EC20 potentiation; potentiation, % at 10 µM; actives 0.036% (n = 360,000); AID 504651; in the data active means potentiation above about 30%; further: 0% is about no effect
TRHR ag: TRH receptor (human) agonism; activation, % at 2 µM; P34981; TRHR cells, calcium flux fluo-8, FDSS agonist mode; actives 0.18% (n = 360,000); further: 0% is about no effect
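Read-out: compound-evoked intracellular calcium rise in TRHR cells, fluo-8 dye, kinetic FDSS fluorescence at 1 s/cycle following a 10-cycle baseline. Cells cultured overnight before dye loading (30 min–1.5 h, RT).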
D1 antag: antagonists of human D1 dopamine receptor. P21728. actives 3.2% (n = 360,000). activity change, negative = inhibition, % at 10 µM. AID 504652. HEK293 TREx D1 cells, calcium flux, dopamine EC80; stronger effect = lower value; in the data active means activity change below about -30%; further: on the % scale 0 is the no-effect control and ±100 the full control effect
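Antagonism measured as reduced calcium response to an EC80 dopamine addition following 180 s compound pre-read; cells were inducible HEK293 Trex D1 plated overnight at 30 C, read kinetically at 1 cycle/sec.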
D1 ag: agonists of human D1 dopamine receptor; P21728; HEK293 T-REx D1 cells, calcium flux, agonist mode; activation, % at 2 µM; actives 1% (n = 360,000); further: 0% is about no effect
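Inducible HEK293 T-REx D1 cells, force-coupled to calcium signalling, were plated at 4000 cells/well with tetracycline and held overnight at 30 C. After no-wash calcium dye loading, compound-evoked calcium rise over 180 s flagged agonists.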
Starred values were filed as active, the others as inactive; ! = a repeat was not active. A selection: hits, their analogues and other compounds. The true share with any hit is near 4.6%. Unless noted, no stated cut-off is given here; in the data, active means activation above about 30%; inactive means the rest.

SMILES	TRHR PAM	D1 PAM	TRHR ag	D1 antag	D1 ag
COc1ccc(C)cc1S(=O)(=O)NCCN1CCOCC1	39.9*	-9.4	1.0	8.2	5.0
CC(=O)Nc1sc(/C(C#N)=C\c2cccc(Cl)c2)nc1-c1ccc(C)cc1	-3.6	-5.7	67.2*	-45.4*	244.3*
CC(c1ccccc1)N1C(=O)C2C3C=CC(C4CC34)C2C1=O (stereo not given)	-1.1	-1.5	0.3	-9.9	1.8
Cn1nnnc1SCCNCc1ccc(OCc2ccc(Cl)cc2)cc1	-4.1	-1.1	1.2	-9.4	46.4*
COc1ccc(N(CC(=O)NCCc2ccccc2)S(=O)(=O)c2ccc(OC)c(OC)c2)cc1	-2.1	-0.6	-0.6	-11.8	7.0
CN(c1cccc(NS(=O)(=O)c2ccccc2)c1)S(C)(=O)=O	-3.2	-5.2	-0.3	-37.1*	3.2
COc1ccc(CNCc2cccc(Oc3ccccc3)c2)cc1	3.2	-3.1	-0.4	12.3	87.9*
Cn1nnnc1SCCNCc1ccccc1OCc1ccc(Cl)cc1	-5.8	-10.8	-0.1	19.4	19.9
CCOC(=O)c1ccc(N/C=C\C(=O)c2cccc(OC)c2)cc1	-9.0	1.5	0.4	-46.4*	11.3
Cc1ccc(SC(C)C(=O)N2CCCC2)cc1 (stereo not given)	-5.0	-6.7	0.4	-35.2*	0.4
CN(C)S(=O)(=O)N(CC(=O)NCCSCc1ccccc1)c1ccccc1	1.1	-1.8	-0.6	-61.0*!	1.4
O=C(O)CCc1nc2ccccc2n(CCc2ccccc2)c1=O	2.2	-0.7	-0.4	-14.2	1.0
Cc1ccc2c(c1)-c1c(cnn1CC(=O)N1CCN(c3cc(C)ccc3C)CC1)CO2	-2.8	8.2	0.2	22.2	1.0
COCC(C)N1CC(O)=C(c2nc(-c3ccc(Cl)cc3)cs2)C1=N (stereo not given)	1.3	-16.1	0.4	-30.5*	1.4
CC(C)N(Cc1cnn(C)c1)Cc1nc(COc2ccccc2)no1	-2.0	2.9	-0.1	0.1	-1.2
COc1c(Cl)cc(C(=O)N(Cc2ccc(C)o2)C2CCS(=O)(=O)C2)cc1Cl (stereo not given)	6.1	-1.2	-1.1	-15.9	0.9
CCOC(=O)c1cc(S(=O)(=O)Nc2cc(F)ccc2C)[nH]n1	-0.1	-0.7	0.1	-5.1	0.5
Cc1ccc(C)c(S(=O)(=O)n2nc(C)c(S(=O)(=O)N3CCCCCC3)c2C)c1	-1.0	1.9	-0.2	-17.1	0.9
Cc1cc2ncc(-c3cccs3)nc2cc1C	31.0*	-3.2	0.3	-6.3	-0.5
O=C1N/C(=N\S(=O)(=O)c2ccccc2)S/C1=C\c1cc([N+](=O)[O-])ccc1O	39.6*	-2.6	113.7*	7.0	167.6*
Cc1ccc(Cn2c(=O)n(-c3ccc(C)c(C)c3)c(=O)c3c(C)c(C)sc32)cc1	-3.4	1.9	-0.3	6.3	4.7
CC(C)(O)C#Cc1ccc(CN2CCN(CCc3ccccc3)C(CCO)C2)s1 (stereo not given)	6.2	-6.6	-2.5	-37.1*	10.0
C=CCc1ccccc1OCC(O)CNC(C)C (stereo not given)	3.1	-4.8	0.7	-36.0*	4.0
CCCN(Cc1cccs1)C(=O)Nc1cc(C)ccc1OC	10.3	0.8	-0.6	2.1	-0.5
C/C(=N/Nc1ccnc2cc(Cl)ccc12)c1ccc(O)cc1	-0.4	-8.1	-0.1	-24.7	6.0
SMILES	TRHR PAM	D1 PAM	TRHR ag	D1 antag	D1 ag
Cc1cc(C)n2nc(CNC(=O)c3c(F)cccc3F)nc2n1	4.8	-2.0	1.0	0.8	2.6
O=C(Nc1nnc(N2CCCCCC2)s1)Nc1ccccc1C(F)(F)F	1.3	-2.8	-0.3	25.5	-1.4
O=C(c1ccc(-c2ccccc2)cc1)c1ccccc1C(=O)N1CCOCC1	3.6	-3.5	-0.2	13.8	1.8
COc1ccc(S(=O)(=O)Nc2cccc(-c3ccc(N4CCCCCC4)nn3)c2)cc1F	-9.5	2.8	0.7	-10.7	-0.5
O=C(CSc1nnnn1C1CC1)N1CCN(Cc2ccccc2F)CC1	-4.7	1.2	0.0	-34.4*	1.8
CCOC(=O)c1nn(-c2ccccc2)c(=O)cc1OCC(=O)Nc1cc(C)ccc1OC	2.1	5.8	0.9	-4.3	1.8
O=C(C1=C[C@@H](c2ccccc2)C[C@@H](OCCCCO)O1)N1CCOCC1	2.5	-2.5	-0.4	-37.4*	-4.8
O=[S+]([O-])(NC[C@H]1CCC[C@H](CN[S+](=O)([O-])c2c(F)cccc2F)C1)c1ccc2c(c1)OCCO2	7.0	2.2	1.0	1.5	7.0
CCN(CC)CCCNC(=O)Cn1cnc2ccc(S(=O)(=O)N3CCC(C)CC3)cc2c1=O	-6.3	-5.3	0.5	-38.8*	2.3
COc1ccccc1N1CCN(/N=C\c2ccccc2)CC1	2.5	-5.5	-0.4	4.9	5.7
CC(C)OP(=O)(OC(C)C)C(NC(=O)c1ccccc1Br)C(N)=O (stereo not given)	31.9*	-2.2	-0.5	-21.5	1.8
C=C(C)CSc1nnc2n(N)c(=O)c3ccccc3n12	-2.7	14.6	-0.4	-19.5	0.8
COc1ccc(OCc2cc(C(=O)NCc3nc(C)cs3)no2)c(Cl)c1	16.6	8.4	1.8	-35.1*	16.7
O=C(NCc1ccc(Cl)cc1)c1ccc(NC(=O)N2CC3CCCN3c3ccccc32)cc1 (stereo not given)	8.8	-2.2	0.6	-1.6	2.9
O=C(O)CCC(=O)N1CCN(c2nc(-c3ccccc3Cl)c3cc(Br)ccc3n2)CC1	9.3	2.2	-0.3	-5.1	66.4*
COc1ccc(/C=C/c2nc(C#N)c(NCCN(C)C)o2)cc1OC	-0.8	-3.0	0.3	-30.4*	-3.1
CCCOc1ccc(C(=O)CCC(=O)OCC(=O)Nc2ccc(OCC)cc2)cc1	4.5	-6.1	0.0	-1.5	6.8
Cc1ccc(S(=O)(=O)NCCC(=O)O)cc1	-0.5	-2.1	-0.2	0.5	2.0
COc1ccc(NC(=O)CCn2c(=O)c3cccn3c3ccccc32)cc1	-1.2	6.6	-0.9	4.2	0.8
Cc1cccc(N2C(=O)C(CC(=O)Nc3cccc(F)c3)N(Cc3cccs3)C2=O)c1 (stereo not given)	-7.8	-2.1	0.9	0.6	10.0
CN1CCC(OC(c2ccccc2)c2ccccc2)CC1	9.9	-4.8	-0.8	-37.0*	23.7
C/C(=N\OCC(=O)Nc1ccc2c(c1)OCCO2)c1ccc2c(c1)OCCO2	-3.5	0.3	-1.2	18.9	2.2
COc1cc(C2CC(=O)Nc3ccc4ccccc4c32)ccc1OC(=O)C(C)C (stereo not given)	-6.9	-1.4	2.4	10.8	3.8
Nc1nonc1C(=O)NCCNCc1ccccc1OCc1ccccc1F	-5.7	-9.1	0.0	-28.3	22.8
